Laboratory results from PubChem BioAssay (NCI).
This is part of a sample that, as a whole, favours compounds with a hit. Of some 79,000 tested, about 15% had one in any assay. Unmarked numbers belong to inactive results. Activity calls are given as the source filed them. No stated cut-off is given here; in the data, active means growth inhibition above about 70%; inactive means the rest.

Assays:
[1] = NCI Yeast Anticancer Drug Screen. Data for the rad50 strain (AID 155);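 further: 0% = growth of vehicle-only cultures of the same strain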; conditions: S. cerevisiae rad50 strain growth inhibition, active compounds read high
Procedure, shortened: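 Genetically altered yeast (DNA repair pathway); compound treatment; growth inhibition vs vehicle ctrl.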

[2] = NCI Yeast Anticancer Drug Screen. Data for the mec2-1 strain (AID 157); conditions: S. cerevisiae mec2-1 strain, active compounds read high
Procedure, shortened: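 Compounds were applied to mec2-1 yeast cells. Their growth was then compared with that of vehicle-treated cultures to give growth inhibition.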

[3] = NCI Yeast Anticancer Drug Screen. Data for the sgs1 mgt1 strain (AID 161);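 further: 0% = growth of cultures given vehicle only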; conditions: S. cerevisiae sgs1 mgt1 strain, active compounds read high
Procedure, shortened: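 Compounds are added to genetically altered yeast, and growth is compared with cultures given vehicle alone to give percent inhibition.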

[4] = NCI Yeast Anticancer Drug Screen. Data for the cln2 rad14 strain (AID 165);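 further: 0% = growth equal to vehicle treated cultures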; conditions: S. cerevisiae cln2 rad14 strain, active compounds read high
Procedure, shortened: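 Strain: cln2 rad14 yeast, altered in cell cycle control and DNA damage repair. Read-out: growth inhibition vs vehicle.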

[5] = NCI Yeast Anticancer Drug Screen. Data for the bub3 strain (AID 167); conditions: S. cerevisiae bub3 mutant strain, active compounds read high
Procedure, shortened: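 Yeast carrying a defined mutation is treated with each compound, and growth is compared with that of vehicle-exposed cells to give inhibition.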

[6] = NCI Yeast Anticancer Drug Screen. Data for the mlh1 rad18 strain (AID 175); conditions: S. cerevisiae mlh1 rad18 strain growth inhibition, active compounds read high
Procedure, shortened: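 A repair-deficient yeast strain is exposed to test compound, and growth is scored relative to vehicle-treated controls.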

[7] = at 5.0 µM (retest, dose inferred, filed as 0.5)
[8] = at 50.0 µM (retest, dose inferred, filed as 5.0)

SMILES	growth inhibition [1, 7]	growth inhibition [1, 8]	growth inhibition ([1]; at 50.0 µM)	growth inhibition [2, 7] [%]	growth inhibition [2, 8]	growth inhibition ([2]; at 50.0 µM)	growth inhibition [3, 7]	growth inhibition [3, 8]	growth inhibition ([3]; at 50.0 µM)	growth inhibition [4, 7] [%]	growth inhibition [4, 8]	growth inhibition ([4]; at 50.0 µM)	growth inhibition [5, 7]	growth inhibition [5, 8]	growth inhibition ([5]; at 50.0 µM)	growth inhibition [6, 7] [%]	growth inhibition [6, 8]	growth inhibition ([6]; at 50.0 µM)
COC(=O)c1nnn(-c2ccc(Cl)cc2Cl)c1C(=O)c1ccc(Cl)c(Cl)c1	11%	99% (active)	98.3% (active)	2	99% (active)	95.5% (active)	4%	99% (active)	99% (active)	11	98% (active)	92.1% (active)	17%	99% (active)	95.8% (active)	19	99% (active)	98.7% (active)
NNC(=O)N/N=C(\CC1(O)C(=O)Nc2c(Cl)ccc(Cl)c21)c1ccc(F)cc1 (configuration not stated)	79% (active)	91% (active)	56.4%	50	80% (active)	39.5%	72% (active)	85% (active)	37.4%	64	74% (active)	2.75%	70% (active)	80% (active)	21.9%	57	73% (active)	50.3%
CCCCC(O)(c1ccccc1)C(O)(c1ccccc1)c1c(F)c(F)c(F)c(F)c1F (configuration not stated)	17%	99% (active)	81.1% (active)	-3	99% (active)	96.6% (active)	-5%	98% (active)	99% (active)	1	98% (active)	97.3% (active)	-8%	96% (active)	98.6% (active)	-4	99% (active)	97.2% (active)
CCC1CCC2=C(C1)C(=O)c1ccccc1C2=O (configuration not stated)	6%	91% (active)	3.4%	7	92% (active)	49.5%	11%	96% (active)	45%	11	71% (active)	49.3%	9%	94% (active)	95.9% (active)	6	97% (active)	51.5%
O=C(NC(Cc1ccc(I)cc1)C(=O)O)c1cccc(Br)c1 (configuration not stated)	24%	39%	-14.4%	13	6%	-35%	23%	37%	-20.5%	17	34%	-8.15%	21%	29%	-28.9%	23	32%	-15.9%
C/C(=N/NC(=O)c1ccccc1S(N)(=O)=O)C(CN1CCCCC1)C(C1=C(O)C2C=CC=CC2OC1=O)c1ccccc1 (configuration not stated)	41%	41%	89.7% (active)	25	25%	91.4% (active)	19%	19%	91% (active)	8	8%	88.8% (active)	31%	31%	88.8% (active)	22	22%	88% (active)
C/C(=N\NC(=S)Nc1ccc(C)cc1)c1nc2ncccc2[nH]1	-9%	84% (active)	73.8% (active)	-6	88% (active)	66.2%	0%	84% (active)	66.3%	-36	91% (active)	64.5%	-21%	97% (active)	71.5% (active)	4	91% (active)	50.9%
CNC(C)C(=O)c1ccc2ccc3ccccc3c2c1 (configuration not stated)	-3%	24%	54.5%	-5	12%	46.6%	-2%	34%	58.9%	0	16%	17.6%	-3%	24%	67.8%	-6	28%	71.5% (active)
CCCC[NH-].CCCC[NH-].[I][Pt+2][I]	30%	67%	29.2%	22	49%	15%	48%	70% (active)	60.6%	53	57%	15.2%	56%	68%	49.4%	20	62%	41.4%
